Shown is part of a subset that was picked to be rich in hits.
FBPA Giardia inh: Giardia lamblia aldolase inhibition | A8B2U2 | purified Giardia FBPA | Potency, µM (highest dose often 59.6 µM), for inactives: top-dose activity, negative = inhibition, hits mostly inhibitors | 290,000 compounds, 0.71% hits | AID 2451; further: potency means the concentration at half of the fitted maximal effect; on the % scale 0 is the no-effect control and ±100 the full control effect; nearly all actives have a fitted effect of over 55% in size
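40 nM FBPA preincubated 10 min at RT with compound (up to 57.5 uM final), then substrate plus GAPDH/TPI/NAD/arsenate coupling and diaphorase/resazurin added. Fluorescence read after 20 min at RT, 525/598 nm.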
RE007 growth inh: less growth of the S. pombe RE007 Vpr strain. S. pombe RE007 Vpr strain, BacTiter-Glo ATP luminescence, 24 h. Potency, µM (series often up to 92.2 µM), for inactives: top-dose activity change, negative = less growth, most hits filed as inhibitors. 360,000 compounds, 0.21% hits. AID 651644; active means well fitted falling curve with a large enough effect; further: potency means the concentration at half of the fitted maximal effect; on the % scale 0 is the no-effect control and ±100 the full control effect; nearly all actives have a fitted effect of over 50% in size
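Fission yeast strain RE007, carrying one chromosomally integrated HIV-1 vpr copy, was seeded at OD 0.01 in PMG+AL medium with 23 nL pinned compound. After 24 h at 30 °C and 99% humidity, viability was read by BacTiter-Glo luminescence.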
Tb PYK inh: inhibitors of Trypanosoma brucei pyruvate kinase; Q57TT1; TbPYK enzyme, Kinase-Glo Plus ATP luminescence, 45 min; Potency, µM (top dose mostly 76.8 µM), for inactives: at the highest dose activity, negative = inhibition, usual class: inhibitors; 410,000 compounds, 0.12% hits; further: potency means the concentration at half of the fitted maximal effect; on the % scale 0 is the no-effect control and ±100 the full control effect; nearly all actives have a fitted effect of over 50% in size
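Assay buffer: 50 mM TEA pH 7.2, 100 mM KCl, 10 mM MgCl2, 0.05% BSA, 0.01% Tween-20. Pyruvate kinase from T. brucei plus substrate met compound, then ADP (130 uM final). Luminescence was read post 45 min RT.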
LmPK inhibitor: blocks Leishmania mexicana pyruvate kinase activity; purified LmPK, Kinase-Glo ATP luminescence, 1 h; Potency, µM (doses to about 57.5 µM), for the others: at the top dose activity change, negative = inhibition, actives largely listed as inhibitors; 290,000 compounds, 0.37% hits; AID 1721; further: potency means the concentration at half of the fitted maximal effect; on the % scale 0 is the no-effect control and ±100 the full control effect
Target sequence (Q27686 whole entry, looked up): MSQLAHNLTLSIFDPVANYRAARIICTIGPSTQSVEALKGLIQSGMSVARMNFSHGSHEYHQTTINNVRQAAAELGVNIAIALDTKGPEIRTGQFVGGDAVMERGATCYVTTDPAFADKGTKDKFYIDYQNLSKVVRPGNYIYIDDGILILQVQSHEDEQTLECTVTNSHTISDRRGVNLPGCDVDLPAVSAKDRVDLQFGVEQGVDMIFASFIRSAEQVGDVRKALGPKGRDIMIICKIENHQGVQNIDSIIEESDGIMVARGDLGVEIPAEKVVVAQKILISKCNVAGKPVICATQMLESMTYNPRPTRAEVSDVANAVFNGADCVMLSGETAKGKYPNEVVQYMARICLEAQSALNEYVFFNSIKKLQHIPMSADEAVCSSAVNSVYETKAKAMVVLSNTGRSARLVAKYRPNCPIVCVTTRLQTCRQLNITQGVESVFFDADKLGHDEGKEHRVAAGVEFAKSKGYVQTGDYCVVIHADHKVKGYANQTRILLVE
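In 50 mM imidazole pH 7.2 with 7 mM MgCl2, LmPK (0.1 nM) turned over PEP (0.5 mM) and ADP (0.1 mM) for 1 h at room temperature. Luciferase read-out of ATP.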
Cycloheximide cs: affects cycloheximide protein synthesis inhibition readout, counter-screen; cell reporter, cycloheximide protein synthesis inhibition counterscreen; 300,000 compounds, 12% hits; max response, %; in the data active means max response mostly above about 13%, no sharp cut-off; inactive means mostly below about 14%; further: read at 38.3 µM for the half of the compounds with a filed dose; 0% is about no effect
Shiga inhibitor: inhibitors of Shiga toxin in Vero cells | Vero cells, Shiga toxin protein synthesis inhibition reporter | inhibition, % at 38.7 µM | 290,000 compounds, 9.2% hits; in the data active means inhibition mostly above about 28%, no sharp cut-off; inactive means mostly below about 43%; further: 0% is about no effect
The depositor's hits bear a star; [ ] = dose if it differs, or a comment. Unless noted, the call rests on the fitted dose curve; in most records, active means well fitted curve in the direction sought with a large enough effect; inconclusive means small, poorly fitted or top-dose-only effect, or another doubt; inactive means no such curve, though single readings can be large; an effect the other way counts as inactive or inconclusive.

How did Nc1sc(-c2ccccc2)cc1C(=O)N1CCN(c2ccccc2)CC1 do in these assays?
RE007 growth inh: -2%

How did O=C(/C=C/c1ccccc1)NCCSCc1ccc(Cl)cc1 do in these assays?
FBPA Giardia inh: 5%; RE007 growth inh: 12%; Tb PYK inh: -5%; LmPK inhibitor: -1%; Cycloheximide cs: 0; Shiga inhibitor: -17

Results for COc1cc(OC)cc(-c2nc(-c3ccccc3)no2)c1 ?
FBPA Giardia inh: -5%; RE007 growth inh: -7%; Tb PYK inh: 3%; LmPK inhibitor: 1%; Cycloheximide cs: 17*; Shiga inhibitor: 55

Results for CC(OC(=O)CCNS(=O)(=O)c1ccccc1)C(=O)Nc1ccc(S(=O)(=O)N2CCCCC2)cc1 (stereo unspecified) ?
RE007 growth inh: -26%; Tb PYK inh: 1%

What do the screens show for `Cc1cc(C)c(C#N)c(SCc2cn3ccccc3n2)n1`?
FBPA Giardia inh: -23%; RE007 growth inh: -7%; Tb PYK inh: -1%; LmPK inhibitor: 1%; Cycloheximide cs: 15*; Shiga inhibitor: 33

What do the screens show for `COc1ccc(C2CC(c3ccc(Br)cc3)=NN2C(=O)c2cccnc2)cc1` (stereo unspecified)?
FBPA Giardia inh: 6%; RE007 growth inh: -11%; Tb PYK inh: 0%; LmPK inhibitor: 2%; Cycloheximide cs: -6; Shiga inhibitor: -16

How did NC(=O)Cc1nc(-c2ccc(F)cc2)cs1 do in these assays?
FBPA Giardia inh: 1%; RE007 growth inh: -4%; Tb PYK inh: -10%; LmPK inhibitor: -7%; Cycloheximide cs: -2; Shiga inhibitor: 12

How did CCCNC(=O)C1(C)CCCN(Cc2ccccc2C#N)C1 (stereo unspecified) do in these assays?
RE007 growth inh: 12%[18.4 µM]; Tb PYK inh: 10%

Results for CCCCCC(=O)Nc1ccc(-c2csc(N)n2)cc1 ?
FBPA Giardia inh: -17%; RE007 growth inh: -15%; Tb PYK inh: -1%; LmPK inhibitor: 3%; Cycloheximide cs: 57*; Shiga inhibitor: 123*

What do the screens show for `O=c1ccc2ccc(OCCOc3cccc(Cl)c3)cc2o1`?
RE007 growth inh: 2%; Tb PYK inh: -3%; LmPK inhibitor: -6%; Cycloheximide cs: 24*; Shiga inhibitor: 66*

How did COc1cccc(-n2c(=O)c3sccc3n(Cc3cc(=O)n4cc(Cl)ccc4n3)c2=O)c1 do in these assays?
Tb PYK inh: -8%

What do the screens show for `N=C1S/C(=C\c2ccco2)C(=O)N1c1nccs1`?
FBPA Giardia inh: -18%; RE007 growth inh: -10%; Tb PYK inh: -6%; LmPK inhibitor: -4%; Cycloheximide cs: 34*; Shiga inhibitor: 59*

What do the screens show for `CC(C)(C)C1CCC(=O)N(CCOc2ccccc2)CC1` (stereo unspecified)?
FBPA Giardia inh: 9%; RE007 growth inh: 14%; Tb PYK inh: -9%; LmPK inhibitor: 0%; Cycloheximide cs: 28*; Shiga inhibitor: 43*

What do the screens show for `CNC(=O)N(O)C1N(/N=C/c2ccc(C)cc2)C(=S)SC1(C)C` (stereo unspecified)?
FBPA Giardia inh: inconclusive; RE007 growth inh: 24%; Tb PYK inh: 4%; LmPK inhibitor: 2%; Cycloheximide cs: -4; Shiga inhibitor: 3

What do the screens show for `Cc1c(/C(O)=C2\C(=O)C(=O)N(CCN(C)C)C2c2cccnc2)cnn1-c1ccccc1` (stereo unspecified)?
FBPA Giardia inh: 9%; RE007 growth inh: 5%; Tb PYK inh: 7%; LmPK inhibitor: 3%; Cycloheximide cs: 15*; Shiga inhibitor: 13

What do the screens show for `O=C(N/N=C1/CCCc2ccccc21)c1cc([N+](=O)[O-])cc([N+](=O)[O-])c1`?
FBPA Giardia inh: -3%; LmPK inhibitor: 0%; Cycloheximide cs: -2; Shiga inhibitor: -3

What do the screens show for `COC(=O)C[C@H]1C[C@H]2c3cc(NC(=O)NC4CCCC4)ccc3O[C@H]2[C@@H](CO)O1`?
RE007 growth inh: -5%; Tb PYK inh: -10%

How did O=C(c1ccc(Cl)c(S(=O)(=O)N2CCCCC2)c1)N1CCCC(C(F)(F)F)C1 (stereo unspecified) do in these assays?
RE007 growth inh: -5%; Tb PYK inh: 3%

Results for COCCN1C(=O)c2[nH]nc(-c3ccccc3O)c2C1c1ccc(Cl)c(Cl)c1 (stereo unspecified) ?
Tb PYK inh: 0%

What do the screens show for `COc1ccc(CNC(=O)c2ccccc2[N+](=O)[O-])cc1`?
FBPA Giardia inh: 0%; RE007 growth inh: 11%; Tb PYK inh: -1%; LmPK inhibitor: -2%; Cycloheximide cs: -2; Shiga inhibitor: -7

Results for COc1ccc(N(C(=O)CCl)C(C(=O)NC2CCCCC2)c2cccnc2)cc1 (stereo unspecified) ?
FBPA Giardia inh: 1%; RE007 growth inh: -10%; Tb PYK inh: -11%; LmPK inhibitor: 0%; Cycloheximide cs: 2; Shiga inhibitor: -8

How did Cc1ccc(-c2nc3sccn3c2Nc2ccccc2C)cc1 do in these assays?
Tb PYK inh: 3%

Results for CCOC(=O)[C@]12CCCC=C1N(Cc1ccco1)C(=O)[C@H](CC(=O)NCc1cccc3ccccc13)C2 ?
RE007 growth inh: -12%; Tb PYK inh: 2%

How did CCOC(=O)c1cc(C(C)(C)C)oc1CNC(=O)c1c(C)oc2c1CCCC2 do in these assays?
FBPA Giardia inh: 3%; RE007 growth inh: 0%; Tb PYK inh: 2%; LmPK inhibitor: 4%; Cycloheximide cs: 23; Shiga inhibitor: 73*

What do the screens show for `Cc1cc(C(=O)COc2ccc3ccc(=O)oc3c2)c(C)n1Cc1cccs1`?
FBPA Giardia inh: 10%; RE007 growth inh: 12%; Tb PYK inh: -6%; LmPK inhibitor: 6%; Cycloheximide cs: 20*; Shiga inhibitor: 12

Results for Cc1cc(C)cc(OCCCn2c(-c3ccc(Cl)cc3)nc3ccccc3c2=O)c1 ?
Tb PYK inh: -11%

Results for C/C(CC(=O)NCc1ccccc1)=N\NC(=O)c1cnccn1 ?
FBPA Giardia inh: 0%; RE007 growth inh: 22%; Tb PYK inh: 22%; LmPK inhibitor: 0%; Cycloheximide cs: 12*; Shiga inhibitor: 40*

What do the screens show for `Clc1ccc2nc(COc3ccccc3)[nH]c2c1`?
FBPA Giardia inh: -8%; RE007 growth inh: 57%; Tb PYK inh: 1%; LmPK inhibitor: 5%; Cycloheximide cs: 34*

Results for N#CCc1ccc(NC(=O)Nc2cccc(Cl)c2)cc1 ?
FBPA Giardia inh: 1%; RE007 growth inh: 13%; Tb PYK inh: -3%; LmPK inhibitor: 4%; Cycloheximide cs: 32*; Shiga inhibitor: 71

How did Cc1ccccc1C(=O)Nc1ccc2c(c1)OCCO2 do in these assays?
FBPA Giardia inh: -1%; RE007 growth inh: 11%; Tb PYK inh: -14%; LmPK inhibitor: -10%; Cycloheximide cs: 18*; Shiga inhibitor: 20

Screening results: PubChem, National Center for Advancing Translational Sciences (NCATS)
